This is part of a sample that, as a whole, favours compounds with a hit. Of some 83,000 tested, about 20% had one in any assay.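 Cells were grown in 96-well plates and exposed to the test compound at a single concentration for 48 hours; results are reported as percent growth, with values below 10 considered active.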 Unmarked numbers belong to inactive results. Calls of active or inactive are those of the source.

Assay in all cases: NCI-60 one-dose screen, 48 h (100 = growth as untreated, 0 = no growth, -100 = all killed)
Common to all, as to conditions: 10 µM unless noted

Experiment [1] has as its system DU-145 prostate.
Experiment [2] concerns K-562 leukemia.
The subject of experiment [3] is MALME-3M melanoma.
Experiment [4] deals with MDA-MB-231 breast.
Experiment [5] deals with SF-268 CNS.
The subject of experiment [6] is SF-295 CNS.
The subject of experiment [7] is SF-539 CNS.
In experiment [8] the test system is UACC-257 melanoma.
The subject of experiment [9] is M14 melanoma.
The test system of experiment [10] is HCT-15 colon.
For experiment [11], the system named is HT29 colon.
Experiment [12] deals with SNB-75 CNS.
Experiment [13] concerns SNB-19 CNS.
In experiment [14] the test system is PC-3 prostate.
The test system of experiment [15] is SK-MEL-5 melanoma.
Experiment [16] concerns UACC-62 melanoma.
For experiment [17], the system named is LOX IMVI melanoma.
Experiment [18] deals with SK-MEL-28 melanoma.
The subject of experiment [19] is RXF 393 renal.
For experiment [20], the system named is U251 CNS.

For `COc1cc(OC)c(/C=C/c2cc[n+](C)c3ccccc23)c(OC)c1`, the growth in experiment [1] was 18.5%; in experiment [2], 7.21% (active); in experiment [3], 5.28% (active); in experiment [4], 22.5%; in experiment [5], 15.7%; in experiment [6], -48.8% (active). Further, the growth in experiment [7] is 12%; in experiment [8], -24.7% (active); in [9], 36.2%; in [10], 90.9%; in [11], 0.813% (active); in [12], -13.8% (active). Further, the growth in experiment [13] was 26.4%; in experiment [14] it was 16.5%; in [15], -47.2% (active); in experiment [16], 12.7%; in experiment [17] it was -74.2% (active); in [18], 24.8%.
For `C#Cc1nc(Nc2cc(C)[nH]n2)c2ccccc2n1`, the growth in experiment [1] was -80% (active); in experiment [2] it was 2.59% (active); in experiment [3], -70.8% (active); in experiment [4] it was -56% (active); in experiment [5] it was -86% (active); in [6] it was -57.9% (active). Moreover, the growth is -44.5% (active) in experiment [7]; -54.9% (active) in [8]; -23.6% (active) in [9]; -25.6% (active) in [10]; -30.1% (active) in experiment [11]; -88.9% (active) in experiment [12]. The growth is 13.3% in experiment [13]; -42.1% (active) in experiment [14]; -84.9% (active) in [15]; -81.5% (active) in experiment [16]; -74.8% (active) in [17]; -58.5% (active) in experiment [18].
On to `COc1cccc(-n2cc(-c3nc(Nc4cc(C)[nH]n4)c4ccccc4n3)nn2)c1`, for which the growth is 66.4% in experiment [1]; 27% in [2]; 42.9% in experiment [3]; 63.4% in experiment [4]; 64.1% in [5]; 37.7% in experiment [6]. Besides, the growth is 52.9% in [7]; 83.4% in experiment [8]; 54.1% in experiment [9]; 29.7% in [10]; 65.5% in experiment [11]; -10.2% (active) in experiment [12]. Moreover, the growth is 73.1% in experiment [13]; 55.3% in experiment [14]; -42% (active) in [15]; 50.8% in experiment [16]; 66.5% in [17]; 64% in [18].
As to `CC(=O)OCC(=O)C1CCC=CC1OC(C)=O` (stereo unspecified), the growth was 103% in experiment [1]; 98.9% in experiment [2]; 74.2% in experiment [3]; 109% in [4]; 106% in experiment [5]; 94.8% in experiment [6]. For the same compound, the growth in experiment [7] is 103%; in [8] it was 92.6%; in experiment [9] it was 96.9%; in [10] it was 103%; in experiment [11], 107%; in [12], 80.9%. Also, the growth in experiment [13] was 93.5%; in [14], 105%; in [15], 97.7%; in experiment [16], 95.4%; in experiment [17], 96.1%; in [18], 108%.
With `Nc1ccc(N2CCOCC2)cc1`, the growth in experiment [1] was 118%; in experiment [2], 102%; in [3], 86.5%; in experiment [4], 96.1%; in experiment [19], 108%; in [5], 107%. For the same compound, the growth is 107% in experiment [8]; 94.1% in [9]; 103% in [10]; 109% in experiment [11]; 91.9% in experiment [12]; 91.1% in experiment [13]. Further, the growth in [20] is 98%; in experiment [14] it was 101%; in experiment [15] it was 92.7%; in [16], 86.6%; in experiment [17], 104%; in experiment [18], 118%.
Regarding `Oc1ccccc1/C=N/Nc1ccc2ccccc2n1`, the growth in experiment [1] was 55.6%; in experiment [2], 17.8%; in experiment [3], 35.2%; in experiment [4], 57.3%; in [5], 52%; in experiment [6], 33.5%. In addition, the growth in [7] was 42.1%; in experiment [8], 62.8%; in experiment [9], 52.3%; in experiment [10] it was 25.2%; in experiment [11], 48.9%; in experiment [12], 31.9%. The growth in [13] was 67.6%; in [14] it was 57.3%; in [15] it was 51.3%; in experiment [16], 40.6%; in experiment [17], 42.3%; in [18] it was 74.1%.
For the compound `Cl/C(=N\Nc1ccccc1)c1ccccc1`, the growth in [1] was 101%; in [2], 89.5%; in experiment [3], 86.4%; in [4], 89.7%; in experiment [5], 92.8%; in experiment [6], 87.7%. Further, the growth in experiment [7] was 103%; in experiment [8], 75.2%; in experiment [9] it was 106%; in experiment [10], 93.4%; in experiment [11], 103%; in experiment [12] it was 67.4%. Further, the growth in [13] is 100%; in experiment [14], 78%; in [15] it was 93.8%; in [16] it was 78.2%; in experiment [17], 97%; in experiment [18] it was 101%.
Turning to `O=c1c2cccc3c(NC4CCCCC4)ccc(c32)c2nc3ccccc3n12`, the growth in experiment [1] was 98.7%; in [2], 66.9%; in [3] it was 96.1%; in experiment [4], 82.3%; in [19], 112%; in [5] it was 99.5%. Also, the growth in experiment [7] was 96.2%; in experiment [9], 86.7%; in [10], 74.8%; in experiment [11], 76.8%; in experiment [12], 83%; in experiment [13] it was 89.4%. In addition, the growth is 80% in experiment [14]; 66.1% in experiment [15]; 82.8% in experiment [16]; 73.4% in [17]; 92.1% in [18].
For the compound `CC#Cc1nc2ccccc2c(=O)[nH]1`, the growth in experiment [1] is 84.7%; in experiment [2], 37.8%; in experiment [3], 65.5%; in [4], 26.7%; in [5], 53.7%; in experiment [6] it was 87.2%. The growth is 35.6% in experiment [7]; 48.2% in [8]; 51.9% in experiment [9]; 3.71% (active) in [10]; 51.2% in experiment [11]; -2.64% (active) in experiment [12]. Further, the growth in experiment [13] was 123%; in experiment [14], 61.4%; in experiment [15] it was -10% (active); in experiment [16], 50.1%; in [17], -60.1% (active); in experiment [18] it was 54.3%.

The values above are taken from PubChem BioAssay (NCI).
